Compound activity (PubChem)
HCV inh: inhibitors of hepatitis C virus infection. Huh7.5.1 HCVcc-Cre infection, luciferase reporter, 44 h. Potency, µM (titrated, usually from 41.8 µM), for inactives: at the highest dose activity change, negative = inhibition, actives largely listed as inhibitors. 3.4% of 340,000 active; also: potency is read from the fitted curve at half-maximal effect; % is scaled to controls: 0 for no effect and ±100 for the full control effect
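HCVcc-Cre virus at an moi near 0.5 was added right after compound to cells cultured 4 h from seeding (1,000 cells/well). Luciferase activity was determined 44 h later, 15 min after substrate addition at RT.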
CHX counter: counter-screen for Shiga toxin inhibitors: cycloheximide protein synthesis inhibition | cell reporter, cycloheximide protein synthesis inhibition counterscreen | max response, % | 12% of 300,000 active | AID 2314; in the data active = max response mostly above about 13%, no sharp cut-off; inactive = mostly below about 14%; also: read at 38.3 µM for the half of the compounds with a filed dose; 0% is about no effect
Pf growth 96h: P. falciparum growth inhibition at 96 hours; P. falciparum luciferase reporter growth, 96 h; Potency, µM (series often up to 28.7 µM), inactives show top-dose activity change, negative = inhibition, hits mostly inhibitors; 6.9% of 320,000 active; also: potency is read from the fitted curve at half-maximal effect; % is scaled to controls: 0 for no effect and ±100 for the full control effect
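Parasite growth measured via integrated firefly luciferase reporter in P. falciparum. Infected erythrocytes at 2% hematocrit, 0.05% parasitemia final were treated 96 hours at 37 C under 5% CO2, and luminescence was read.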
Shiga toxin inh: Shiga toxin inhibition; inhibition, % at 38.7 µM; Vero cells, Shiga toxin protein synthesis inhibition reporter; AID 2315; 9.2% of 290,000 active; in the data active = inhibition mostly above about 28%, no sharp cut-off; inactive = mostly below about 43%; also: 0% is about no effect
AMA1-RON2 inh: inhibitors of Plasmodium falciparum AMA1-RON2 interaction. AlphaScreen AMA1-biotinylated RON2 peptide binding. Potency, µM (titrated, usually from 58.2 µM), without a hit: at the top dose activity change, negative = inhibition, actives largely listed as inhibitors. 0.2% of 360,000 active. AID 720542;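 also: potency is read from the fitted curve at half-maximal effect; 0% = vehicle wells and -100% = peptide control; nearly all actives have a fitted effect of over 45% in size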
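AMA1 (3D7) with his tag at 25 nM final met compounds first, then biotinylated RON2 peptide at 25 nM; detection used donor plus acceptor beads, 10 µg/mL apiece, read by AlphaScreen after 30 min at room temperature.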
Pf growth 48h: P. falciparum growth inhibition at 48 hours (one generation) | P. falciparum luciferase growth in erythrocytes, 48 h | AID 504832 | Potency, µM (doses to about 28.7 µM), for the others: top-dose activity change, negative = inhibition, hits mostly inhibitors | 5.9% of 310,000 active; also: potency is read from the fitted curve at half-maximal effect; % is scaled to controls: 0 for no effect and ±100 for the full control effect
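Luminescence readout; reporter = integrated firefly luciferase in P. falciparum. RBC culture at 2% hematocrit, 0.1% parasitemia final, 37 C/5% CO2; decreased signal taken as growth inhibition.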
The depositor's hits bear a star; ? = inconclusive; / = no result shown; [ ] = remark or other dose. Most compounds without a hit are left out; they make up all but 21% or so of the library. Unless noted, calls follow the shape of the dose curve; as a rule, active = well fitted curve in the direction sought with a large enough effect; inconclusive = small, poorly fitted or top-dose-only effect, or another doubt; inactive = no such curve, though single readings can be large; an effect the other way counts as inactive or inconclusive.

SMILES	HCV inh	CHX counter	Pf growth 96h	Shiga toxin inh	AMA1-RON2 inh	Pf growth 48h
Cc1ccc(-c2cc(-c3c(C)nn(C)c(=O)c3N)[nH]n2)cc1	-8.2%	25.5*	?	29.9	-27.2%	?
O=C(OCC(=O)N1CCc2ccccc21)[C@@H]1CC(O)CN1S(=O)(=O)c1ccc(Cl)cc1 (some centres undefined)	4.9%	/	/	/	-0.4%	/
Fc1ccc(CSc2nnc(-c3ccccn3)o2)cc1	-16.1%	27.7*	40.1%	41.0*	-2.6%	86.3%
CC1C(c2ccccc2)=Nn2c(=O)n(-c3ccccc3)c(=O)n21 (centres undefined)	/	/	/	/	1.0%	/
O=C(CNc1ccc2ccccc2c1)N/N=C/c1ccc(OC(=O)/C=C/c2ccco2)cc1	4.5%	14.8	30.8%	-5.1	21.1%	8.28µM*
COc1ccccc1-c1ccc2c(c1)C(C)(Cc1cccc(C#N)c1)C(=O)N2 (centres undefined)	/	/	/	/	-4.7%	/
Cc1ccc(C(=O)N/C(=C/c2cccs2)C(=O)NCc2ccco2)cc1	18.6%	6.7	0.522µM*	-2.3	26.1%	-3.3%
O=C(CSc1nnc(-c2cccc(F)c2)o1)N1CCOCC1	11.7%	5.7	-17.3%	-6.5	-8.1%	-14.1%
CCOc1ccc(NC(=S)NC23CC4CC(CC(C4)C2)C3)cc1	16.4%	0.8	20.9%	6.9	0.0%	10.4µM*
CCc1ccnc(NC(=O)NS(=O)(=O)c2ccc(C)cc2)c1	17.1%	15.7*	83.8%	23.1	-3.4%	41.2%
O=C(NC(=S)Nc1cccc([N+](=O)[O-])c1)c1ccccc1	-9.0%	35.9*	62.0%	78.5*	16.3%	82.2%
Nc1c(C(=O)NCCN2CCOCC2)c2nc3ccccc3nc2n1-c1ccc2c(c1)OCO2	2.0%	-0.9	2.94µM*	30.3	6.2%	?
Cc1onc(-c2ccccc2)c1C(=O)Nc1ccc(Br)cc1Cl	9.0%	-2.4	2.2%	6.8	-12.3%	14.7µM*
CCOc1ccc(OCc2ccc(C(=O)N3CCc4ccccc4C3)o2)cc1	?	18.2	0.0%	29.4	-9.8%	6.5%
COc1ccc(OC)c(S(=O)(=O)N2CCC(C(=O)NCCC3=CCCCC3)CC2)c1	-12.7%	-2.7	-19.3%	25.5	37.7%	13.1µM*
CC(C)c1nc(SCC(=O)N2CC(=O)Nc3ccccc32)c2ccccc2n1	?	-1.7	47.4%	-16.8	4.7%	-18.1%
CCCCNC(=O)COCc1cc(-c2ccc3c(c2)OCO3)on1	-11.5%	12.0	?	47.1*	9.7%	-1.8%[0.00184 µM]
CCC(=O)N1CC2(CC(c3cccc(NC(=O)COc4ccc(Cl)cc4)c3)=NO2)C[C@@H]1C(N)=O (some centres undefined)	/	-3.1	?	-14.9	/	?
COc1ccc(NC(=O)CNc2ccccc2C(C)=O)cc1S(=O)(=O)N1CCOCC1	-22.0%	/	/	/	0.5%	/
CC(C)C[C@H](N)C(=O)N[C@H](C(=O)N[C@@H](CCCN=C(N)N)C(=O)N[C@H](CS)C(=O)NCC(=O)N[C@@H](CCCCN)C(=O)N[C@@H](Cc1cnc[nH]1)C(=O)N[C@@H](CO)C(=O)N[C@@H](CCCN=C(N)N)C(=O)O)C(C)C	/	-1.0	/	-5.3	/	/
C#CCOCCOCCOCCNc1nc(N2CCN(C(=O)[C@H](C)n3cc(CCC(=O)O)nn3)CC2)nc(N2CCN(C(=O)[C@H](C)n3cc(CCC(=O)O)nn3)CC2)n1	-1.5%[8.37 µM]	/	/	/	-0.3%	/
Cc1c(-c2ccc(Br)cc2)nc2ccccn12	-21.1%	29.2*	164.1%	49.3*	-10.0%	209.4%
CCOC(=O)C1CCN(C(=O)CN(C)S(=O)(=O)c2cc(C)ccc2OC)CC1	-3.7%	0.7	?	-6.1	-3.7%	-13.1%
CCOC(=O)NCCc1c(C)nc2c(c(C)nn2C(C)(C)C)c1C	?	-3.5	0.165µM*	-4.8	-6.1%	/
COC(=O)CCCC1=CC2=CC(=O)C(C)(OC(=O)c3cccs3)C(=O)C2=CN1Cc1ccco1 (centres undefined)	-12.1%[8.37 µM]	-1.2	?	-4.1	-16.4%	?
SMILES	HCV inh	CHX counter	Pf growth 96h	Shiga toxin inh	AMA1-RON2 inh	Pf growth 48h
O=C(NCc1ccco1)C(=O)N1CCCC1	9.0%	-2.6	-11.4%	-18.2	11.8%	7.6%
Cc1ccc2nc(NCC(=O)O)nc(-c3ccccc3)c2c1	0.3%	-1.2	15.4%	-15.6	43.8%	11.7%
COc1ccc(Nc2nc3ccccc3n2C)cc1	-27.6%	35.3*	-17.7%	40.0*	5.3%	97.4%
Cc1oc(-c2cc(F)cc(F)c2)nc1CN1CCN(C(=O)c2ccco2)CC1	?	-2.5	?	-9.3	-0.7%	4.6%
S=C(NCCc1ccccc1)NN=C1CCCCCC1	14.3%	54.3*	?	78.0*	25.5%	1.2%
COc1cc(C(=O)NCc2ccc(-c3nc4ccccc4o3)cc2)cc(OC)c1OC	8.8%	19.4	82.1%	10.7	-4.4%	33.0%
COc1cc(C(=O)NCc2ccc(-c3nc4ccccc4s3)cc2)cc(OC)c1OC	-7.9%	26.5*	6.1%	73.9*	-0.9%	52.7%
CCn1cc(C(=O)O)c(=O)c2cc(S(=O)(=O)N3CCCCCC3)ccc21	17.1%	5.6	?	-5.3	0.0%	18.6%
CCOC(=O)/C(=C/C=C/c1ccccc1)NC(=O)c1ccccc1	?	6.9	10.4µM*	6.5	1.1%	16.7%
Cc1ccccc1NC(=O)Cc1nc(-c2c[nH]c(C(=O)N3CCCC3)c2)cs1	?	/	10.4µM*	/	20.6%	9.28µM*
COc1nccnc1NS(=O)(=O)c1ccc(NCc2cc(Br)ccc2O)cc1	-12.7%	37.1*	3.2%	57.1*	2.5%	?
CN1CCN(c2ccc(NC(=O)c3ccco3)cc2Cl)CC1	3.5%	46.6*	-6.0%	55.4	-3.2%	10.5%
Cc1ccccc1-c1cc2nc(NCc3ccccc3F)n(C)c(=O)c2s1	/	/	/	/	-0.4%	/
O=C(N/N=C1\CC2CC=CC12)c1ccccc1Cl (centres undefined)	14.5%	21.1*	13.9%	85.5*	25.1%	-15.1%
Cc1ccc(N/C(N)=N/c2nc(CSc3ccc(C)cc3)cc(=O)[nH]2)cc1	11.9%	5.6	/	11.6	11.0%	3.9%
Cn1ccnc1SCC(=O)c1ccc(O)cc1	6.7%	25.7*	61.2%	37.0	-17.1%	103.6%
COC(=O)[C@@H](NC(=O)NCCC1=CCCCC1)C(C)C	4.4%	-2.8	-11.1%	-0.7	2.7%	1.2%
COCc1cc(O)c(O)c(O)c1-c1c(COC)cc(O)c(O)c1O	/	0.3	/	-4.8	/	/
O=C(NC(Nc1nc2ccc([N+](=O)[O-])cc2s1)(C(F)(F)F)C(F)(F)F)c1ccccc1Cl	0.562µM*	-4.1	0.928µM*	-9.4	-6.5%	1.47µM*
